Experimental findings from PubChem BioAssay (EPA / NIEHS) are described below.

Assay [1] in a line: ATG_TAL_CIS: Attagene CIS-FACTORIAL HepG2 Assay for human TAL Basal Promoter (AID 2282966; active = hit-call score of the fitted dose curve at least 0.9, where 1 is the maximum; inactive = score below 0.9;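 note: background control endpoint measuring basal TAL promoter reporter mRNA not a specific factor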). As to conditions: HepG2 Attagene cis-factorial TAL promoter reporter; actives raise or lower the signal. Summed up:
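Steps: transfect HepG2 with multiple reporter transcription units; dose 24 h; isolate RNA, reverse-transcribe, PCR-amplify, label with 6-FAM, digest with HpaI; resolve by capillary electrophoresis. Bidirectional fitting against DMSO baseline.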

A short description of assay [2]: ATG_TGFb_CIS: Attagene CIS-FACTORIAL HepG2 Assay for human Transforming Growth Factor (TGF) (AID 2282967; active = hit-call score of the fitted dose curve at least 0.9, where 1 is the maximum; inactive = score below 0.9). Particulars: HepG2 Attagene CIS TGFb reporter, mRNA transcription; actives raise or lower the signal. Summed up:
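After a 24-hour incubation with compound, transfected HepG2 cells were lysed for RNA; reporter cDNA was amplified, fluorescently end-labeled and separated by CE. DMSO served as baseline for bidirectional fits.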

Assay [3] is described as follows: ATG_VDRE_CIS: Attagene CIS-FACTORIAL HepG2 Assay for human Vitamin D Receptor Element (VDRE) (AID 2282968; active = hit-call score of the fitted dose curve at least 0.9, where 1 is the maximum; inactive = score below 0.9). As to conditions: HepG2 VDRE cis-reporter transcription, actives raise or lower the signal. Summed up: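 Reporter mRNA induction, quantified by capillary electrophoresis of fluorescently labelled RT-PCR products, was read 24 h after dosing HepG2 cells carrying transiently transfected cis-regulated reporter units; gain or loss relative to DMSO.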

Assay [4] concerns the target Estrogen receptor (Homo sapiens) (UniProt P03372). Put plainly: ATG_ERa_TRANS: Attagene TRANS-FACTORIAL HepG2 Assay for human Estrogen Receptor alpha (ERa) (AID 2282970). As to conditions: HepG2 Attagene TRANS ERa GAL4 reporter, mRNA. Summed up: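 Multiplexed cell-based reporter format in HepG2: chimeric ERa-Gal4 protein drives GAL4-UAS reporter transcription. Fluorescent reporter mRNA quantified by capillary electrophoresis 24 hours after dosing; endpoint fitted as signal gain against DMSO.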

In assay [5] the target is X-box-binding protein 1 (Homo sapiens) (UniProt P17861). Put plainly: ATG_Xbp1_CIS: Attagene CIS-FACTORIAL HepG2 Assay for human X-box Binding Protein 1 (XBP1) (AID 2282972; active = hit-call score of the fitted dose curve at least 0.9, where 1 is the maximum; inactive = score below 0.9). Particulars: HepG2 XBP1 cis-element reporter, Attagene multiplex; actives raise or lower the signal. Summed up: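 Fluorescence-labelled cDNA fragments from reporter transcripts, separated by capillary electrophoresis, give the signal. Source: HepG2 cells transfected with promoter-driven reporter units, harvested 24 h post-dose. DMSO served as reference for bidirectional curve fitting.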
Sequence of X-box-binding protein 1 (Homo sapiens) (P17861 whole entry, looked up, the tested form may be a part): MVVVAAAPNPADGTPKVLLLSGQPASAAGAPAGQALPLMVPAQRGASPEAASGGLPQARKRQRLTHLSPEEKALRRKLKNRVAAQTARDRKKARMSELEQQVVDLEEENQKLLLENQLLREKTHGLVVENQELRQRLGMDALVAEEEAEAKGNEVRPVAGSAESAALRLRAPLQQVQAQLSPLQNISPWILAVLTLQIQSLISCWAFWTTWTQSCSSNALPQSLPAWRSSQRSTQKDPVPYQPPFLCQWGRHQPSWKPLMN

A short description of assay [6]: ATG_M_19_TRANS: Attagene TRANS-FACTORIAL HepG2 Assay for M19 Transcription Factor (Internal Marker) (AID 2282974). Particulars: HepG2 Attagene TRANS-FACTORIAL M19 internal marker reporter. Summed up: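 HepG2 transiently transfected with GAL4-UAS multiplex reporter constructs, exposed 24 h; reporter RNA quantified by RT-PCR, 6-FAM labeling, HpaI digestion and capillary electrophoresis; internal background marker fitted upward versus DMSO.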

Assay [7] in a line: ATG_GAL4_TRANS: Attagene TRANS-FACTORIAL HepG2 Assay for GAL4 (Internal Marker) (AID 2282976). Particulars: HepG2 Attagene TRANS GAL4 internal marker reporter. Summed up: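 Liver HepG2 line bearing multiplexed GAL4-UAS reporter constructs; 24 h chemical treatment. Transcripts were quantified as fluorescent fragments on capillary electrophoresis after RT-PCR and HpaI cut, with activity fitted upward from DMSO.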

Assay [8] concerns the target Oxysterols receptor LXR-beta (Homo sapiens) (UniProt P55055). Put plainly: ATG_LXRb_TRANS: Attagene TRANS-FACTORIAL HepG2 Assay for human Liver X Receptor beta (LXRb) (AID 2282981). Particulars: HepG2 Attagene TRANS GAL4-LXRb reporter, mRNA. Put shortly:
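Transient transfection HepG2 (multiplexed RTUs, GAL4-UAS); NR-Gal4 chimera; 24 h exposure; RNA → RT-PCR → 6-FAM primer extension → HpaI → CE; increase vs DMSO.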

Assay [9] addresses Hepatocyte nuclear factor 4-alpha (Homo sapiens) (UniProt P41235). Nature of the assay: ATG_HNF4a_TRANS: Attagene TRANS-FACTORIAL HepG2 Assay for human Hepatocyte Nuclear Factor 4 alpha (HNF4a) (AID 2282982). Particulars: HepG2 HNF4a transactivation reporter, mRNA readout. Put shortly: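 Readout is fluorescent reporter-transcript fragments resolved by capillary electrophoresis after RT-PCR from HepG2 cells dosed for 24 h. Cells carried transfected GAL4-UAS reporter constructs measuring exogenous NR-GAL4 chimera activity; DMSO served as baseline.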

Assay [10] in a line: ATG_M_32_TRANS: Attagene TRANS-FACTORIAL HepG2 Assay for M32 Transcription Factor (Internal Marker) (AID 2282984).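 Note: transcript level of a background control reporter unit measured by RT-PCR and capillary electrophoresis.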 As to conditions: HepG2 Attagene TRANS M32 internal marker reporter. Summed up: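 Measures reporter mRNA induction in human HepG2 liver cells after 24 h chemical treatment. Transcripts from transiently transfected GAL4-UAS reporter units are amplified, fluorescently labelled and sized by capillary electrophoresis; gain of signal relative to DMSO.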

The target in assay [11] is Transcriptional activator Myb (Homo sapiens) (UniProt P10242). Put plainly: ATG_Myb_CIS: Attagene CIS-FACTORIAL HepG2 Assay for human Myeloblastosis (Myb) Proto-Oncogene Transcription Factor (AID 2282986; active = hit-call score of the fitted dose curve at least 0.9, where 1 is the maximum; inactive = score below 0.9). As to conditions: HepG2 Attagene CIS-FACTORIAL Myb reporter transcription; actives raise or lower the signal. Summed up: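 Transiently transfected HepG2 cells carrying a multiplexed cis-promoter reporter set report endogenous Myb activity after 24 h compound exposure. Reporter mRNA is read by RT-PCR with capillary electrophoresis of fluorescent products, fitted bidirectionally against DMSO.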
Sequence of Transcriptional activator Myb (Homo sapiens) (P10242 whole entry, looked up): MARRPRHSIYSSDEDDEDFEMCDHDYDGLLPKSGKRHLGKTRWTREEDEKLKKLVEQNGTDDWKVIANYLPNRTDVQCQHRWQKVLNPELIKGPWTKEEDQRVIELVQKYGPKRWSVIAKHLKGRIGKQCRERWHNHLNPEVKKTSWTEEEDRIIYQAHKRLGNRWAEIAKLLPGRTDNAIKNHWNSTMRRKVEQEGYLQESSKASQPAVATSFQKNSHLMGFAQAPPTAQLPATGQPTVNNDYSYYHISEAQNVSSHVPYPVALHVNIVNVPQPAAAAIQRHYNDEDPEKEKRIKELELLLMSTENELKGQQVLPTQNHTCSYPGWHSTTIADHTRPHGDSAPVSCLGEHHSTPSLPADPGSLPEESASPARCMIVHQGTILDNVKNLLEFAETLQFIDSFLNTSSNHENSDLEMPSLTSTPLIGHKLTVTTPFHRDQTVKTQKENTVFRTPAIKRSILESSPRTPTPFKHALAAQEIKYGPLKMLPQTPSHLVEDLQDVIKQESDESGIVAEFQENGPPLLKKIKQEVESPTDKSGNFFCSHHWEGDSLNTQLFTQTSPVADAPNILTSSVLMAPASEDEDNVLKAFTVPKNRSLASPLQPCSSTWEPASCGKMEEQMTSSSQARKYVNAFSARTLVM

For assay [12], the target named is Nuclear receptor subfamily 1 group I member 3 (Homo sapiens) (UniProt Q14994). Nature of the assay: ATG_CAR_TRANS: Attagene TRANS-FACTORIAL HepG2 Assay for human Constitutive Androstane Receptor (CAR) (AID 2282969).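 Note: activators raise reporter mRNA above DMSO so AC50 marks induction.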 As to conditions: HepG2 Attagene TRANS-FACTORIAL CAR reporter. Put shortly: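 Readout is reporter mRNA induction, quantified by fluorescent primer extension and capillary electrophoresis after RT-PCR. Cells were HepG2 transiently carrying chimeric NR-Gal4 constructs with GAL4-UAS reporters, treated for 24 h; activity scored upward from DMSO.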

Assay [13] deals with Oxysterols receptor LXR-alpha (Homo sapiens) (UniProt Q13133). Nature of the assay: ATG_LXRa_TRANS: Attagene TRANS-FACTORIAL HepG2 Assay for human Liver X Receptor alpha (LXRa) (AID 2282980). Particulars: HepG2 Attagene TRANS reporter, LXRa transactivation. Put shortly:
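In this multiplexed TRANS system, compounds act on HepG2 cells carrying GAL4-UAS reporter units and a receptor-GAL4 fusion for 24 h. Induced reporter RNA is amplified, fluorescently labelled and sized by capillary electrophoresis, with DMSO as baseline.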

The nature of assay [14]: ATG_M_06_TRANS: Attagene TRANS-FACTORIAL HepG2 Assay for M06 Transcription Factor (Internal Marker) (AID 2282983).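 Note: reporter transcript level by RT-PCR then capillary electrophoresis fluorescence.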 As to conditions: HepG2 Attagene TRANS M06 internal marker reporter. Summed up: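 Internal-marker background readout from a multiplexed TRANS reporter system in HepG2; 24 h dosing; mRNA induction quantified by RT-PCR plus capillary electrophoresis fluorescence; DMSO as negative control and baseline.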

The target of assay [15] is Nuclear receptor subfamily 4 group A member 2 (Homo sapiens) (UniProt P43354). Nature of the assay: ATG_NURR1_TRANS: Attagene TRANS-FACTORIAL HepG2 Assay for human Nuclear Receptor Related Protein 1 (NURR1) (AID 2282985). As to conditions: HepG2 Attagene TRANS reporter, mRNA readout. Put shortly:
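Transient transfection of HepG2, human liver cells, with multiple GAL4-UAS reporter transcription units. Cells dosed 24 h, RNA isolated, reverse-transcribed, PCR-amplified, FAM-labelled, HpaI-digested, sized by capillary electrophoresis. DMSO served as negative control.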

In assay [16] the target is Nuclear respiratory factor 1 (Homo sapiens) (UniProt Q16656). Nature of the assay: ATG_NRF1_CIS: Attagene CIS-FACTORIAL HepG2 Assay for human Nuclear Respiratory Factor 1 (NRF1) Orphan Gene (AID 2282987; active = hit-call score of the fitted dose curve at least 0.9, where 1 is the maximum; inactive = score below 0.9). Particulars: HepG2 NRF1 cis-element reporter, Attagene multiplex; actives raise or lower the signal. Summed up:
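HepG2 cells transiently transfected with multiple cis-regulated reporter units, exposed 24 h. Reporter mRNAs measured by RT-PCR, fluorescent labelling, HpaI digestion and capillary electrophoresis; bidirectional fitting against DMSO.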

Assay [17] addresses Bile acid receptor (Homo sapiens) (UniProt Q96RI1). Put plainly: ATG_FXR_TRANS: Attagene TRANS-FACTORIAL HepG2 Assay for Farnesoid X Receptor (FXR) (AID 2282979).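 Note: hits raise reporter mRNA above DMSO so AC50 marks FXR activation.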 Particulars: HepG2 Attagene TRANS FXR-GAL4 reporter transcription. Put shortly:
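After 24 h chemical treatment of transfected HepG2 cells, GAL4-UAS reporter transcripts driven by an exogenous FXR-GAL4 fusion were measured by RT-PCR and capillary electrophoresis. Increases over DMSO were fitted.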

Assay [18] addresses Steroid hormone receptor ERR1 (Homo sapiens) (UniProt P11474). Put plainly: ATG_ERRa_TRANS: Attagene TRANS-FACTORIAL HepG2 Assay for human Estrogen-Related Receptor alpha (ERRa) (AID 2282971). Particulars: HepG2 Attagene TRANS reporter, ERRa transactivation. Summed up: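 Signal gain relative to DMSO for an ERRa-Gal4 chimeric receptor, read as reporter mRNA by RT-PCR/capillary electrophoresis. Human HepG2 liver cells, transient multiplex reporter transfection, 24 h chemical exposure.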

The target in assay [19] is Estrogen-related receptor gamma (Homo sapiens) (UniProt P62508). Put plainly: ATG_ERRg_TRANS: Attagene TRANS-FACTORIAL HepG2 Assay for human Estrogen-Related Receptor gamma (ERRg) (AID 2282977).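 Note: hits increase reporter signal over DMSO so potencies reflect activators.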 Particulars: HepG2 Attagene TRANS reporter, ERRg transactivation. Put shortly:
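HepG2 cells transiently transfected with multiplexed GAL4-UAS reporter units driven by chimeric NR-Gal4 proteins; 24 h exposure. Reporter mRNA quantified by RT-PCR, fluorescent labelling, HpaI digestion and capillary electrophoresis; gain of signal vs DMSO.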

Structures are written as SMILES. Results filed as inconclusive are left out. The source made the active and inactive calls. Rule for the calls, unless noted: active = hit-call score of the fitted dose curve at least 0.9, where 1 is the maximum; inconclusive = response in the unintended direction; inactive = score below 0.9.

Sequence of Oxysterols receptor LXR-beta (Homo sapiens) (P55055 whole entry, looked up, the tested form may be a part): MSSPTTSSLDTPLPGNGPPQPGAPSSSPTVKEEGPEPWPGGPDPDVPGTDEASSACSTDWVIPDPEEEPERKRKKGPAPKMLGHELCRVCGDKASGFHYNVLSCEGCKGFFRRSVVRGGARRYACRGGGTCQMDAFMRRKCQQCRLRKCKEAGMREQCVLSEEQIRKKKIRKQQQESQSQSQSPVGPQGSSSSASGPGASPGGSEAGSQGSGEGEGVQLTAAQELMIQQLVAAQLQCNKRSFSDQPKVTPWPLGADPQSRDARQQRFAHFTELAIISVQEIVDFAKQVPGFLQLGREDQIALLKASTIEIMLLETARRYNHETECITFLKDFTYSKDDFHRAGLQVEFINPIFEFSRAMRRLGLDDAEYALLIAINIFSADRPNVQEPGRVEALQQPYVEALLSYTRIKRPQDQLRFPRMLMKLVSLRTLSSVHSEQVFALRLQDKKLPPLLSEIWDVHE
Sequence of Nuclear respiratory factor 1 (Homo sapiens) (Q16656 whole entry, looked up): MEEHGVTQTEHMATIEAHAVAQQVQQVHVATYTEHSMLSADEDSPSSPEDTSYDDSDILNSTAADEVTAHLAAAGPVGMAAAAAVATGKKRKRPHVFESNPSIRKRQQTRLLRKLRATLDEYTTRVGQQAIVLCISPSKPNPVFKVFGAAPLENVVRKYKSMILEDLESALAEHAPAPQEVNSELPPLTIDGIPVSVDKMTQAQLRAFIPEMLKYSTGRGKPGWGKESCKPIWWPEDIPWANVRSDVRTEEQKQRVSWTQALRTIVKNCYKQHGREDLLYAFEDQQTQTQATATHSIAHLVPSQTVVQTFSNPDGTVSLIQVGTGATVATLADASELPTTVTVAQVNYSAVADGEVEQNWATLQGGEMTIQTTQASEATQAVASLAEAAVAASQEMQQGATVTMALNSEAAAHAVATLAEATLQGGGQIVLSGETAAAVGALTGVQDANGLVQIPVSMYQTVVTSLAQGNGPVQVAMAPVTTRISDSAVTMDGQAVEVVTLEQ
Sequence of Estrogen receptor (Homo sapiens) (P03372 whole entry, looked up, the tested form may be a part): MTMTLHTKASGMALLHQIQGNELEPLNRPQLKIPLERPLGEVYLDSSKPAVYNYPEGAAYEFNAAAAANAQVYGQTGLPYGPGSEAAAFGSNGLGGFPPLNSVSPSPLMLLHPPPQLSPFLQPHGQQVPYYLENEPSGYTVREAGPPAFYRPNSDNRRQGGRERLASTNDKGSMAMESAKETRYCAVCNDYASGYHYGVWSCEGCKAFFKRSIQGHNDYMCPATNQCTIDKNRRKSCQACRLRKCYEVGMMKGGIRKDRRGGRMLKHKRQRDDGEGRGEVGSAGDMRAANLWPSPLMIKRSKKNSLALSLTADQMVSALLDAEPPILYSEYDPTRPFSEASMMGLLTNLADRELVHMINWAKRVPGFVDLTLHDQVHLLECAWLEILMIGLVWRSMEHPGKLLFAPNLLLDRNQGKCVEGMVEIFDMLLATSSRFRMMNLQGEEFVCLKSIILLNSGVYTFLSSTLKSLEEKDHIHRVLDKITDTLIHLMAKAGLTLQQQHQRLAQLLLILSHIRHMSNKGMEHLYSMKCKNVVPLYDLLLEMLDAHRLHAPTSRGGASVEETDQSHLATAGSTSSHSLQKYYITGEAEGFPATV
Sequence of Nuclear receptor subfamily 4 group A member 2 (Homo sapiens) (P43354 whole entry, looked up, the tested form may be a part): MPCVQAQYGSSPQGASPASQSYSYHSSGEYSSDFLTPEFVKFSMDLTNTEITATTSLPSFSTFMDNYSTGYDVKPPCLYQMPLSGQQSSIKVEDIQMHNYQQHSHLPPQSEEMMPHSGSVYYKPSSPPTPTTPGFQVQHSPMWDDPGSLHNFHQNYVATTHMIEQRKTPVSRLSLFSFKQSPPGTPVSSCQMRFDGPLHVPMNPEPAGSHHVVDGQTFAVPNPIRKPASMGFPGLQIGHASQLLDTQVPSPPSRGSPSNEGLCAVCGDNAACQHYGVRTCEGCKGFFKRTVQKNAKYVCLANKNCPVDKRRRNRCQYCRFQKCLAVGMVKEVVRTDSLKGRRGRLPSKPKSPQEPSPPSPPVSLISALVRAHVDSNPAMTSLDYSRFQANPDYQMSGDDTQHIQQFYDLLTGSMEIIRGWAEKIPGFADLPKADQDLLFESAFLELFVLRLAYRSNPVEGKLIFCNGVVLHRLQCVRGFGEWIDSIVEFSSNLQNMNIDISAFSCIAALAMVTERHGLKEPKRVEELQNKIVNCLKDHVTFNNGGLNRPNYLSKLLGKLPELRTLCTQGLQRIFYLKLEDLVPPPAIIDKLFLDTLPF
Sequence of Hepatocyte nuclear factor 4-alpha (Homo sapiens) (P41235 whole entry, looked up, the tested form may be a part): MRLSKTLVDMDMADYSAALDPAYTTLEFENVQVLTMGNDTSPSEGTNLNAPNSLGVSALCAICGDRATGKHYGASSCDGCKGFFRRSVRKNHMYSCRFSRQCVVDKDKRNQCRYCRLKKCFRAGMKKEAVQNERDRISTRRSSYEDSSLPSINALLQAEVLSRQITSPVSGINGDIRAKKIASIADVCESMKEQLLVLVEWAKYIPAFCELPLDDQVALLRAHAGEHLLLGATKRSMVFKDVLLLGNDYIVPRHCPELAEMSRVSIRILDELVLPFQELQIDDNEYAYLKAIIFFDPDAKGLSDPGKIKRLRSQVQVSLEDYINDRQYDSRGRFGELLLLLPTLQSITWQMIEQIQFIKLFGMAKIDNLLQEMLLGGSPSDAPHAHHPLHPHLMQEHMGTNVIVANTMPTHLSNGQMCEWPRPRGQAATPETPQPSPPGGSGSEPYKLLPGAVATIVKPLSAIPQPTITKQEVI
Sequence of Bile acid receptor (Homo sapiens) (Q96RI1 whole entry, looked up, the tested form may be a part): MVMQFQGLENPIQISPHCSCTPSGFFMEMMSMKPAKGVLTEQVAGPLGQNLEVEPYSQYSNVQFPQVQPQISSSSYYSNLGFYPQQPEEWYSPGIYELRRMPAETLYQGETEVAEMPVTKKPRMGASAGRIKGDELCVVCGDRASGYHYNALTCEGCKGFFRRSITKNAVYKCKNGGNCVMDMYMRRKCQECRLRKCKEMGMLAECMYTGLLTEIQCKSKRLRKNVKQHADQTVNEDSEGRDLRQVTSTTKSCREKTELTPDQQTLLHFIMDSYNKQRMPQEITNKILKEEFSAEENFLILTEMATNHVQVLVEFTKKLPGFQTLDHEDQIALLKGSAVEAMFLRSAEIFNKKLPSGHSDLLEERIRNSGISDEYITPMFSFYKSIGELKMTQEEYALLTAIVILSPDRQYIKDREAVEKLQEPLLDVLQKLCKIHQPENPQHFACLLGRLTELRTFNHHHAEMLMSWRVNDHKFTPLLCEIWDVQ
Sequence of Oxysterols receptor LXR-alpha (Homo sapiens) (Q13133 whole entry, looked up, the tested form may be a part): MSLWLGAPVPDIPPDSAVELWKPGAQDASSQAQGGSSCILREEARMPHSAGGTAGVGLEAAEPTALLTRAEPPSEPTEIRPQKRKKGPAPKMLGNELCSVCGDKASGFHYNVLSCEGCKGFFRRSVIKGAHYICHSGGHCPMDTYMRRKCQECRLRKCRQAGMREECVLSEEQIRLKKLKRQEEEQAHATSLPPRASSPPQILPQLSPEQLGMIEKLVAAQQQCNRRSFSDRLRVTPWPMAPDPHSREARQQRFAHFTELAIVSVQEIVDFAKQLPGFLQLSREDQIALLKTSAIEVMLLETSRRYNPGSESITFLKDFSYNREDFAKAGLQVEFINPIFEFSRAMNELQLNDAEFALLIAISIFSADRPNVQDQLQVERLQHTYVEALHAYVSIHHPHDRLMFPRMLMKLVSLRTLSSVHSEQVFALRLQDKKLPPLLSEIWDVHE
Sequence of Steroid hormone receptor ERR1 (Homo sapiens) (P11474 whole entry, looked up, the tested form may be a part): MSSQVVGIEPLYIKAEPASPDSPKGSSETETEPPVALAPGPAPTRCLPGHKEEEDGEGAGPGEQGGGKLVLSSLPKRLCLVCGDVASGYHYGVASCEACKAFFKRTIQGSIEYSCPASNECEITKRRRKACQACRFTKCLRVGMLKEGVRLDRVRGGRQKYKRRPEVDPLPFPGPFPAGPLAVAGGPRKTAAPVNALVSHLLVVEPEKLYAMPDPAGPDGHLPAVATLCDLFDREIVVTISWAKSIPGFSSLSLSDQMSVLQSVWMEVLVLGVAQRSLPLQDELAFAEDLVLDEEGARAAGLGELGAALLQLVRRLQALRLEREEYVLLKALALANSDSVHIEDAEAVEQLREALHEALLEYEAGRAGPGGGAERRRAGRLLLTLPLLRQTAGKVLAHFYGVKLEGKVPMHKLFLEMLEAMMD

In the case of `CCCCCCCCC`, the compound was called inactive in assay [1], in [2], in assay [3], in assay [4], in assay [5] and in [6]. Moreover, the result in [7], in [8], in assay [9], in assay [10] and in assay [11] was inactive.
For the compound `COC(C)CCO` (stereo not given), the compound was called inactive in [1], in assay [2], in assay [12], in [5], in [8] and in assay [14]. The call in assay [15], in assay [11] and in assay [16] was inactive. Besides, the AC50 (commonly the midpoint of the concentration-response curve, whichever way the signal moves) in [3] was 65.3 µM (active); in assay [13], 27.7 µM (active).
For `Cc1ccc(C=O)cc1`, the result in assay [1], in assay [2], in [3], in assay [4], in assay [5] and in [6] was inactive. Also, the outcome in [7], in assay [17], in assay [8], in assay [15], in assay [11] and in [16] was inactive.
For `O=Nc1ccc(Nc2ccccc2)cc1`, the call in assay [1], in assay [2], in assay [5], in [6], in assay [17] and in assay [13] was inactive. The compound was called inactive in [8], in assay [9] and in [10]. In addition, the AC50 in [3] is 30.3 µM (active); in assay [4], 34.9 µM (active); in assay [16] it was 56.3 µM (active).
In the case of `c1ccc(CCCc2ccccn2)cc1`, the result in [1], in [4], in assay [18], in assay [5], in [19] and in [8] was inactive. Moreover, the outcome in assay [9], in [14], in assay [10], in assay [15], in assay [11] and in assay [16] was inactive. In addition, the AC50 in [2] is 148 µM (active); in assay [3], 42.9 µM (active).
